“And” between values parts separate entries of the source, which are not always exact repeats. Identical values can stand only once. The campaign covered roughly 260,000 compounds. About 2,200 (0.85%) were called active.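 Rule for the calls: active = compounds whose cAMP rise, as percent of the full-agonist control response, exceeds 60; inactive = the rest.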 The list comes from a sample in which actives are over-represented; it also holds similar structures and randomly drawn compounds. Some structures have more than one record in an assay (separate samples or runs), and their calls can disagree.

In the experiment the target is Prostaglandin E2 receptor EP2 subtype (Homo sapiens) (UniProt P43116). Kind of experiment: EP2 receptor modulators, cAMP readout, primary screen, cell-based, HTRF cAMP, PGE2 stimulation (AID 940).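 Note: rat C6 glioma line stably carrying human EP2 under a CMV promoter; the protocol text gives 20 µM as final concentration; 100% = response of wells given 1 µM PGE2.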 To be noted: EP2-expressing cells, cAMP HTRF FRET, PGE2 co-stimulation; at 25 µM; stronger effect = higher value.
Prostaglandin E2 receptor EP2 subtype (Homo sapiens), sequence (P43116 whole entry, looked up): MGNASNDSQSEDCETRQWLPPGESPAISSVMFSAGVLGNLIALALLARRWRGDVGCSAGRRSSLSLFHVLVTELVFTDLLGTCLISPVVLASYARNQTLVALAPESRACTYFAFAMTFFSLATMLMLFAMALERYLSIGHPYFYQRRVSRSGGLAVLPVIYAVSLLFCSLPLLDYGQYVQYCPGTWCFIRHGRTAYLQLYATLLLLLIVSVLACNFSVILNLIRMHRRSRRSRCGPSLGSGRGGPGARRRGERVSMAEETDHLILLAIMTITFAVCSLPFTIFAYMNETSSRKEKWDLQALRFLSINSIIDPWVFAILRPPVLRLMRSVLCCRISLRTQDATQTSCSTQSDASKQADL
On to `Cc1cc2ccccc2nc1SCC(=O)Nc1ccccc1F`, for which the induction is 39.1% (inactive).
Take `O=C(CN1CCCCCC1)N1c2ccccc2Sc2ccc(C(F)(F)F)cc21`: the induction was 41.5% (inactive).
As to `Cc1cccc(C(=O)Nc2ccccc2N2CCN(c3ccc(F)cc3)CC2)c1`, the induction is 49.9% (inactive).
In the case of `CCc1ccc(NC(=O)C2CCN(C(=O)c3cccs3)CC2)cc1`, the induction was 15.7% (inactive).
For the compound `CCc1ccccc1NC(=O)Cc1cn(C)c2ccccc12`, the induction was 23.9% (inactive).
As for `CCSc1nnc(-c2cc3c(s2)-c2ccccc2CC3)o1`, the induction was 63.3% (active).
With `COC(=O)Cn1c(C)nc2ccccc2c1=O`, the induction is 6.77% (inactive).
`Cc1ccc(C)c(NC(=O)c2ccc3nccnc3c2)c1`: the induction was -54% (inactive).
`COc1ccc2cc(C#N)c(SCC(=O)Nc3ccccc3Br)nc2c1`: the induction is 66.9% (active).
With `Cc1sc2ncnc(NCC(=O)O)c2c1C` the figure was 2.64% (inactive); with `COC(=O)Cn1cnc2sc(C(=O)OC)c(C)c2c1=O`, -5.66% (inactive); with `Cc1ccc2c(c1)C(=O)CC1(CCN(C(=O)N3CCOCC3)CC1)O2`, -15.2% (inactive).
On to `CCOc1ccc(/C=N/NC(N)=S)cc1`, for which the induction is -0.15% (inactive).
Regarding `Cc1c(CN(C)C(=O)CSc2nc(-c3cccs3)cc(C(F)(F)F)n2)cnn1C`, the induction is 9.94% (inactive).
Consider `Cc1nn(C(C)C)c(C)c1CN(C)CCOc1ccccc1`, for which the induction is -30.9% (inactive).
With `COc1cc(CN2CCN(C(=O)c3cc(OC)c(OC)c(OC)c3)CC2)cc(OC)c1O`, the induction is -32.7% (inactive).
For `CCn1c(SCC(=O)Nc2cccc3ccccc23)nc2c1c(=O)n(C)c(=O)n2C`, the induction was -26.4% (inactive).
For the compound `CCOc1ccc2cc(C#N)c(SCC(=O)OC)nc2c1`, the induction is 47% (inactive).
On to `CC(C(=O)N1CCC(n2nc(-c3ccco3)ccc2=O)CC1)c1ccccc1` (configuration not stated), for which the induction was -23.1% (inactive).
As to `COCCNCC(=O)N1CCc2ccccc21`, the induction was 10.7% (inactive).
In the case of `Cc1ccccc1OCCCC(=O)Nc1nnc(C2CCCCC2)s1`, the induction is -40.5% (inactive).
As to `CC(c1ccccc1)n1c(Br)nc2c1c(=O)n(C)c(=O)n2C` (configuration not stated), the induction was -1.23% (inactive).
Regarding `COc1ccc(S(=O)(=O)NCc2ccc3c(c2)OCO3)c(Cl)c1Cl`, the induction is -0.88% (inactive).
Consider `O=C(Cc1cccs1)Nc1nnc(-c2ccccc2Cl)s1`, for which the induction is -20% (inactive).
The same measure for `Cc1ccc(CN(Cc2cc3cc4c(cc3[nH]c2=O)OCCO4)Cc2nnnn2C2CCCC2)cc1`: 2.08% (inactive).
As for `COc1ccccc1N1N=C(c2cccs2)CC1c1ccccc1` (configuration not stated), the induction is 38.4% (inactive).
Take `CCNC(=O)c1c(O)c2cccc3c2n(c1=O)CC3`: the induction is 60.8% (active).
Turning to `COc1ccccc1NC(=S)N1CCN(C(c2ccccc2)c2ccccc2)CC1`, the induction is 61.4% (active).
For `C=CCn1c(SC(C)C(=O)OC)nc2c1c(=O)[nH]c(=O)n2C` (configuration not stated), the induction is -1.3% (inactive).
In the case of `C#CCN(N(C)c1ncc(C(F)(F)F)cc1Cl)S(=O)(=O)c1ccc2ccccc2c1`, the induction is 61.4% (active).
`COC(=O)C1NN=C(C(=O)c2ccc(Br)cc2)C1c1cccc(Br)c1` (configuration not stated): the induction was 0.95% (inactive).
As for `COc1cccc(/C(O)=C2/C(=O)C(=O)N(CCN(C)C)C2c2ccco2)c1` (configuration not stated), the induction is 2.05% (inactive).
Take `CCCC(=O)Nc1ncnc2c1ncn2C1O[C@@H]2COP(=O)(O)O[C@H]2[C@H]1OC(=O)CCC` (some centres not stated): the induction is 107% (active).
With `CCN(CC)C(=O)CSc1nc2c(C)c(C)ccc2cc1C#N`, the induction is 27.6% (inactive).
The same measure for `Cn1c(COc2cccc3ccccc23)nnc1SCC(=O)Nc1ccccc1Cl`: 5.15% (inactive); for `O=c1c2ccccc2nc2n1C1(CCCCC1)Cc1ccccc1-2`: 68.8% (active).
As to `C=COCCNC(=O)C1CCN(c2nc3ccccc3n2CC)CC1`, the induction was -36.5% (inactive).
The same measure for `COc1ccc2c(c1)C(C)=CC(C)(C)N2C(=O)Nc1ccccc1`: 43% (inactive).
With `CCOC(=O)c1c(CN2CCOCC2)nc2ccc(Cl)cc2c1-c1ccccc1`, the induction was 22.7% (inactive).
Turning to `Clc1c(-c2nnc(-c3ccc(N4CCOCC4)cc3)o2)sc2ccccc12`, the induction is -13.2% (inactive).
Regarding `CCc1cc(N2C3CCC2CC(O)(c2ccco2)C3)n2nc3nc(C)cc(C)c3c2n1` (configuration not stated), the induction was 13.8% (inactive).
Turning to `CC1(C(=O)N(CC(=O)NCc2ccc(F)cc2)C2CCCC2)CC(=O)N=C2C=CC=CN21` (configuration not stated), the induction was -9.59% (inactive).
On to `O=C(CCSc1nc(-c2ccco2)cc(C(F)(F)F)n1)NC1CCCCC1`, for which the induction is -7.93% (inactive).
With `COc1cccc(/C(O)=C2/C(=O)C(=O)NC2c2cccs2)c1` (configuration not stated) the figure was 4.28% (inactive); with `CCC(C)(C)c1ccc(OCC(=O)N(C)C)c(C(C)(C)CC)c1`, 76% (active); with `O=C(N/N=C/c1ccc(OCc2ccccc2)cc1)c1ccc(O)cc1`, -46.8% (inactive).
With `COCCNc1nnc(-c2ccccn2)s1`, the induction is -12.4% (inactive).
With `CCn1nnnc1SCC(=O)Nc1cccc(C(C)=O)c1`, the induction was -7.36% (inactive).
As for `COc1ccc(C2CC(c3cccs3)=Nc3ccccc3S2)cc1OC` (configuration not stated), the induction is 61.9% (active).
Turning to `CC(=O)Nc1ccc(NC(=O)CN2CCCC(C)C2)c(Cl)c1` (configuration not stated), the induction is -9.9% (inactive).
Consider `CCn1cc(S(=O)(=O)N2CCC(CCc3ccc(C(=O)O)cc3)CC2)c(C)n1`, for which the induction was -33.1% (inactive).
Turning to `Cc1ccc(NC(=O)CSc2nccc(=O)[nH]2)c(C)c1`, the induction was -21.1% (inactive).
For the compound `CCc1nn(CC(=O)NC(C)c2ccccn2)c(=O)c2cc3ccsc3n12` (configuration not stated), the induction was -14.5% (inactive).
With `C=CCn1c(SCC(=O)Nc2ccccc2F)nc2sc(C)c(C)c2c1=O` the figure was -87.9% (inactive).
`O=C(COC(=O)c1ccccc1)Nc1ccccc1Sc1ccccc1`: the induction was 68.5% (active).
With `CCCC(=O)Nc1ccc(Cl)c(NC(=O)c2ccc(Br)o2)c1`, the induction was 6.2% (inactive).
Regarding `Cc1cc(NC(=O)CSc2nc3cc(Cl)ccc3c(=O)n2Cc2ccco2)no1`, the induction is -4.33% (inactive).
With `CCn1c(CSc2nc(C)cc(C)n2)nnc1SCC(=O)Nc1cccc(C(F)(F)F)c1` the figure was -10.6% (inactive); with `CCCc1nc(SCC(=O)OCC)c2c(C)c(C)sc2n1`, 74% (active); with `COc1cc(C#N)ccc1OCc1nc(-c2ccccc2)no1`, -64.5% (inactive).
For `CC(=O)NCC(O)c1ccc([N+](=O)[O-])cc1` (configuration not stated), the induction was 1.39% (inactive).
Turning to `COc1ccc(C2(NCc3ccccc3-n3cccn3)CC2)cc1`, the induction is 7.61% (inactive).
Take `C=CCNC(=O)CN1CCC(c2ccccc2F)CC1`: the induction was -47.4% (inactive).
As to `CCCc1cc(-c2n[nH]c(=S)n2Cc2ccccc2)cs1`, the induction is 87.8% (active).
The same measure for `CN(C(=O)Cc1ccccc1F)c1nc2c(s1)CCc1occc1-2`: -25.4% (inactive).
With `COc1cc(C2NC(=O)NC(C)=C2C(=O)Nc2cc(Cl)ccc2C)cc(OC)c1OC` (configuration not stated) the figure was -22.7% (inactive); with `COC(=O)c1ccc(S(=O)(=O)N(CCO)Cc2ccccc2)n1C`, -22.6% (inactive).
In the case of `COC(=O)c1c(NC(=O)C2CC2)sc(C(=O)Nc2cc(C)ccc2C)c1C`, the induction is -75.5% (inactive).
For the compound `NC(=O)c1nnn(-c2ccc(S(=O)(=O)N3CCCCC3)cc2)c1N`, the induction is 11.5% (inactive).
On to `CC(C)NC(=S)NN=C1CCCCCCCCCCC1`, for which the induction was 68.3% (active).
`COc1ccc(-c2nc(SCC(=O)O)n[nH]2)cc1`: the induction is -21.9% (inactive).
As to `Nc1nonc1-c1nc2ccccc2n1Cc1ccc(F)cc1`, the induction is 28.5% (inactive).
For `CC1(C)Cc2nc3sc4c(SCC(=O)NC(c5ccccc5)c5ccccc5)ncnc4c3cc2CO1`, the induction is 70.1% (active).
As for `Cc1ccc2[nH]c(=O)c(CN(CCc3ccccc3)Cc3nnnn3C3CCCCC3)cc2c1`, the induction is 71.2% (active).
For the compound `COc1ccc(-c2csc(N3N=C(C)CC3=O)n2)cc1`, the induction was -82.9% (inactive).
With `COc1cccc(CN2CCC(C(=O)NC(C)(C)C)CC2)c1O` the figure was -12.3% (inactive); with `CC(C)(C)Oc1ncc(Br)c(OC(C)(C)C)n1`, 31.4% (inactive).
For the compound `CC1(C)CC2CC(C)(CN2C(=O)c2ccc(Cl)cc2)C1` (configuration not stated), the induction was -5% (inactive).
The same measure for `O=C(Nc1ccccc1F)c1ccccc1-c1ccccc1`: 33.6% (inactive).
On to `COC(=O)CSc1nnc(-c2ccc3[nH]c(C)c(C)c3c2)o1`, for which the induction was -58.2% (inactive).
The same measure for `COc1ccc(CN(Cc2cn[nH]c2-c2ccc(O)cc2)CC2CCCO2)cc1` (configuration not stated): 18.7% (inactive).
For the compound `CN(C)CCCn1c(SCCN2C(=O)c3ccccc3C2=O)nc2ccccc2c1=O`, the induction was -26% (inactive).
The same measure for `Cn1c(=O)c2c(nc(SCC(=O)Nc3ccccc3N3CCCCC3)n2C)n(C)c1=O`: 67.3% (active) and 23.3% (inactive); for `CCc1nc(C)ccc1OCC(=O)N(CC)CC`: 8.52% (inactive).
On to `Cc1nc(N)[nH]c(=O)c1Oc1cccc(C(F)(F)F)c1`, for which the induction is 22.3% (inactive).
With `CC(C)(C)C(=O)c1cn(CC(=O)N2CCCCC2)c2ccccc12` the figure was -9.2% (inactive); with `CC1CCCC(C)N1C(=O)[C@H]1C[C@@H](c2cccs2)NS(=O)(=O)N1C` (some centres not stated), -34.9% (inactive); with `Cc1ccc2cc(CN(Cc3ccccc3)C(c3nnnn3C3CCCCC3)C(C)C)c(=O)[nH]c2c1C` (configuration not stated), 45.6% (inactive).
As for `CN(C)CCOc1ccc(Cl)cc1C(C)(C)C`, the induction is -0.86% (inactive).
For the compound `Cc1nc(S(=O)(=O)c2ccc(Cl)cc2)c(N2CCCCC2)o1`, the induction was -42.2% (inactive).
With `CCNc1nc(C)c([N+](=O)[O-])c(C)c1C#N` the figure was 68.9% (active).
As to `CSc1ncnc2sc(C)c(C)c12`, the induction was 68.5% (active).
Take `O=C(c1cccs1)N1CCCC(c2nc(-c3ccc(F)cc3)no2)C1` (configuration not stated): the induction is -45.6% (inactive).
For the compound `c1ccc(C(c2nnnn2Cc2ccc3c(c2)OCO3)N2CCN(C3CCCCC3)CC2)cc1` (configuration not stated), the induction is -64.5% (inactive).
On to `COc1ccc(C2CC(c3cccs3)=NN2c2ccccc2)cc1` (configuration not stated), for which the induction was 21.6% (inactive).
On to `CC(C)(C)c1nc2ccccc2c(=O)n1N1C(=O)c2ccccc2C1=O`, for which the induction is 65.2% (active).
`c1ccc(C(c2nnnn2C2CCCCC2)N2CCc3ccccc3C2)cc1` (configuration not stated): the induction is 68.5% (active).

The values are drawn from PubChem BioAssay AID940 (Emory University Molecular Libraries Screening Center, 2007).
